From PubChem
D3 antag = blocks the human D3 dopamine receptor; D3R cells, DiscoveRx beta-arrestin luminescence, antagonist mode; active compounds read low; max response, negative = inhibition, %; hit rate 2.5% among 360,000; AID 652054; in the data active = max response below about -50%; inconclusive = no clear call, values can overlap the other calls; note: % is set by controls: 0 for no effect and ±100 for the full control effect
Target sequence (P35462 whole entry, looked up): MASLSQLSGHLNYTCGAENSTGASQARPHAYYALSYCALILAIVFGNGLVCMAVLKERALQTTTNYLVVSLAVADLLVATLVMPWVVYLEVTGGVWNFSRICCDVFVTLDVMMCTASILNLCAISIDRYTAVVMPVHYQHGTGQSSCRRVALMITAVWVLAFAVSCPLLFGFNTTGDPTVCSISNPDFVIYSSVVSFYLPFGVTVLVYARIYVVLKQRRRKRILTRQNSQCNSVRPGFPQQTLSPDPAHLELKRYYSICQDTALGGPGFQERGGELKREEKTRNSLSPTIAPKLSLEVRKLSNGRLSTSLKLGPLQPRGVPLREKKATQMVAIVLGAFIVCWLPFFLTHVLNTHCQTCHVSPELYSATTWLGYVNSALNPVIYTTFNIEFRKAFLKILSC
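Cells plated overnight at 1500 cells/well, then exposed to library compounds with dopamine controls for 90 minutes at 37 degrees C. DiscoveRx reagent added for 30–60 minutes at room temperature; luminescence read, quantitative HTS format.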
D1 agonist = agonists of human D1 dopamine receptor | AID 504660 | hit rate 1% among 360,000 | HEK293 T-REx D1 cells, calcium flux, agonist mode | activation, % at 2 µM; in the data active = activation above about 30%; note: 0% is about no effect
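Inducible HEK293 T-REx D1 cells, force-coupled to calcium signalling, were plated at 4000 cells/well with tetracycline and held overnight at 30 C. After no-wash calcium dye loading, compound-evoked calcium rise over 180 s flagged agonists.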
D3 ag = D3 dopamine receptor (human) agonism; D3R DiscoveRx beta-arrestin cells, luminescence, 90 min; AID 652048; max activation, %; hit rate 0.58% among 410,000; in the data active = max activation above about 30%; note: 0% is about no effect
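Cells at 1500/well, incubated overnight, then treated with pinned compounds (dopamine as control) for 90 min at 37 degrees C. DiscoveRx reagent added for 30 - 60 minutes at room temperature; luminescence read.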
D1 antag = blocks dopamine activation of the human D1 receptor | P21728 | HEK293 TREx D1 cells, calcium flux, dopamine EC80; active compounds read low | activity change, negative = inhibition, % at 10 µM | hit rate 3.2% among 360,000; in the data active = activity change below about -30%; note: % is set by controls: 0 for no effect and ±100 for the full control effect
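Tetracycline-induced HEK293 T-REx cells with force-coupled D1 receptor were loaded with a no-wash calcium dye. Compound was added after a 10 s baseline and read kinetically for 180 s; EC80 dopamine was then added and calcium flux followed another 180 s.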
D1 potentiator = enhances dopamine response at the human D1 receptor; HEK293 TREx D1 cells, calcium flux, dopamine EC20 potentiation; potentiation, % at 10 µM; hit rate 0.036% among 360,000; P21728; in the data active = potentiation above about 30%; note: 0% is about no effect
An asterisk follows results filed as active; ? = inconclusive; / = no result given. The list is not random: actives were taken first. Their share in the collection is about 6%.

SMILES	D3 antag	D1 agonist	D3 ag	D1 antag	D1 potentiator
CCN(CC)CCCN(C(=O)c1ccco1)c1nc(-c2ccc(Cl)cc2)cs1	-50.3*	18.9	-17.7	-13.7	-7.5
Cc1cccc(C)c1N/C=C/c1onc(C)c1[N+](=O)[O-]	-28.6	-0.9	-5.5	-7.1	-5.5
O=C1c2ccccc2C(c2nnnn2Cc2ccccc2)N1Cc1cccc(F)c1 (configuration not stated)	-8.0	/	4.1	/	/
Cc1ccccc1Nc1c(-c2c[nH]c3ccccc23)nc2cccc(C)n12	/	32.7*	-17.1	-5.3	3.4
CCn1c(C)nc2cc(-c3nnc(-c4c(-c5ccccc5)noc4C)o3)ccc21	87.0	4.6	41.1*	-4.3	0.0
CC(C)NC(=O)c1sc(=S)n2c1[nH]c(=O)c1ccc(C(=O)NCCc3ccc(Cl)cc3)cc12	15.2	3.1	10.5	-58.5*	-10.8
COc1cc(C(=O)N2CCCCCCC2)ccc1OC1CCN(C(C)=O)CC1	3.1	4.8	2.3	2.5	6.0
COc1ccc(C(=O)C2CCCN(Cc3cccn3-c3ccc(Cl)cn3)C2)c(OC)c1 (configuration not stated)	1.6	33.3*	-4.8	-6.7	-3.0
O=C(NCC1CCN(Cc2cccc(Cl)c2)CC1)Nc1ccc(F)c(Cl)c1	/	21.5	-3.9	-5.6	-4.0
O=C(Nc1ccc(Cl)c(Cl)c1)C1CC1	/	/	4.6	/	/
O=C(CCC(=O)N1CCOc2ccc(Cl)cc21)NCCCN1CCN(c2ccccc2F)CC1	-95.5*	8.7	3.5	-42.0*	-22.3
Cc1cc(C)c2c(C)c(C(=O)NCc3ccncc3)oc2c1	23.3	-1.5	-0.6	-43.8*	-5.4
CN(CCc1cn[nH]c1)C(=O)CC1C(=O)NCCN1Cc1ccccc1C(F)(F)F (configuration not stated)	9.7	3.1	-3.2	-40.1*	-0.3
CN1CCN(c2ccc(NC(=O)c3ccc(C(F)(F)F)cc3)cn2)CC1	-9.1	3.7	-4.7	-41.3*	-8.3
CCOc1ccccc1N1CCN(CC(O)COC2CCCc3ccccc32)CC1 (configuration not stated)	-88.8*	1.3	-22.2	-2.5	2.3
Cc1ccc(NC(=O)N2CCN(c3nnc(C)c4c(C)n(-c5ccc(Cl)cc5)nc34)CC2)c(C)c1	/	0.5	-14.4	-1.5	-3.6
Cc1ccc(NC(=O)Cn2c(=O)n(CC3CCC(C(=O)NC(C)C)CC3)c(=O)c3sccc32)cc1 (configuration not stated)	/	2.4	8.2	-44.1*	-4.8
O=C(Nc1cccnc1)c1cc(-c2ccc3c(c2)OCO3)on1	-8.8	0.7	2.7	12.7	1.8
CC(=O)OC(C)OC(=O)C(C)c1ccc(-c2ccccc2)c(F)c1 (configuration not stated)	/	/	9.3	/	/
COc1ccccc1-c1cc(C(F)(F)F)nc(S(=O)(=O)CCCC(=O)NCc2ccc(F)cc2)n1	-67.0*	0.8	-8.9	16.0	5.0
CCOC(=O)c1ccccc1NC(=O)CSc1nccn1Cc1ccco1	/	0.4	-1.8	3.1	-0.8
O=C(NCc1ccccc1)C1=C[C@@H](c2ccccc2)C[C@@H](OCc2ccc(CO)cc2)O1	-9.7	-3.0	-15.3	-13.8	0.8
CCOC(=O)Cn1c(=N)n(CCOc2ccc(Br)cc2)c2ccccc21	5.1	50.6*	1.4	-21.7	-1.7
Cc1cccc(NC(=O)Cc2ccc(-c3ccccc3)cc2)n1	14.9	20.6	8.3	12.2	-5.0
COc1cc([N+](=O)[O-])cc(/C=N/NC(=O)Cn2cncn2)c1O	-75.9*	4.6	-26.4	7.9	-3.0
SMILES	D3 antag	D1 agonist	D3 ag	D1 antag	D1 potentiator
COc1cccc(N2CCN(CC(=O)Nc3ccccc3C(=O)NCCc3ccccc3)CC2)c1	26.9	0.7	33.8*	-16.1	-9.9
CC1C(=O)N(Cc2cn(CCC3OCCO3)nn2)CCS(=O)(=O)N1Cc1ccc(-c2ccc(Cl)cc2)cc1 (configuration not stated)	10.8	/	2.6	/	/
COc1cc2oc(=O)cc(CN3CCN(C(C)=O)CC3)c2cc1Cl	-23.7	/	-5.6	/	/
COc1ccc(S(=O)(=O)N2CCCOC2CNC(=O)C(=O)NCc2ccccn2)cc1 (configuration not stated)	5.8	2.0	-1.3	4.1	-0.8
O=C(O)[C@@H](O)[C@H](O)[C@H](O)[C@@H](O)C(=O)O (tested in a mixture with another compound)	/	/	-1.1	/	/
CC1CCN(CCOCCOc2ccccc2Br)CC1	-61.3*	5.2	-20.8	-47.9*	-3.0
C=CCOC(=O)/C(=C\c1ccc(OC)cc1)NC(=O)c1ccco1	-50.8*	0.8	-7.1	-0.5	1.1
CC(=O)N1CCc2cc(CNC(=O)Nc3cc(Cl)ccc3C)ccc21	/	1.3	-2.4	4.1	-3.0
CCCOC(=O)c1ccc2c(c1)C(=O)N(c1ccccc1)C2=O	21.7	7.2	2.5	-34.5*	-4.2
Cc1[nH]nc(SCC(=O)NCc2ccc(F)cc2)c1[N+](=O)[O-]	-3.8	-0.8	4.0	-39.8*	-6.2
